Neddyl block = inhibitors of cullin neddylation, primary screen, biochemical, TR-FRET, uHTS, NAE and Ubc12; NEDD8-conjugating enzyme Ubc12 (Homo sapiens) + NEDD8-activating enzyme E1 regulatory …; 360,000 tested, 0.58% active; inhibition, % at 25 µM; in the data active = inhibition above about 36%
HGIII-sPLA2 inh = human group III sPLA2 inhibitors, primary screen, biochemical, QFRET, BODIPY PC-A2 liposome substrate; QFRET BODIPY PC-A2 liposome hydrolysis, fluorescence; 370,000 tested, 0.56% active; inhibition, % at 12.2 µM;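 active = inhibition above mean plus 3 SD of compounds lying within the high and low control bounds, cut at about 19% in these data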;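 note: 0% = median of test compound wells and 100% = no enzyme DMSO wells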
Target sequence (Q9NZ20 whole entry, looked up): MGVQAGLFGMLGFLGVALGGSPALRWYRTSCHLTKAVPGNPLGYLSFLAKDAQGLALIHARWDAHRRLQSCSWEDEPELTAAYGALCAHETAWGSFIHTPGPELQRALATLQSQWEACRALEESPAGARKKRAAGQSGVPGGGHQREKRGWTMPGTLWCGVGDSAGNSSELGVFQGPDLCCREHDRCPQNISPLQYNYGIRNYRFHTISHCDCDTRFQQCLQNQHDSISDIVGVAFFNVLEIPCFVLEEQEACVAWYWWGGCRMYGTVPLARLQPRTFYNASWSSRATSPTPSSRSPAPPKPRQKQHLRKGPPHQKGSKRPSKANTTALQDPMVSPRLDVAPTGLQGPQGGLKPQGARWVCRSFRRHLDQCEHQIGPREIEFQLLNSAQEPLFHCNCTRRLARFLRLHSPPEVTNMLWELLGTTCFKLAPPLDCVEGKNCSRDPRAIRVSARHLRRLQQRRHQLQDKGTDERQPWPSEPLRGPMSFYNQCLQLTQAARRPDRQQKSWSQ
ARNT-TACC3 inh = disruptors of ARNT/TACC3 protein interaction, primary screen, biochemical, AlphaScreen, single concentration; 390,000 tested, 0.66% active; Transforming acidic coiled-coil-containing protein 3 (Homo sapiens), Q9Y6A5; AlphaScreen His-ARNT PAS-B/GST-TACC3 binding, luminescence; TACC3 fragment carries E629A point mutation; inhibition, % at 9.99 µM; AID 623870, 2012;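 active = mean inhibition of replicates at least 50% and at least half of replicates each reaching 50%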;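 note: 0% = complete ARNT plus TACC3 wells and 100% = ARNT alone without TACC3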
NadD block = inhibitors of S. aureus NadD, primary screen, biochemical, colorimetric, uHTS. Nicotinate-nucleotide adenylyltransferase NadD (Staphylococcus aureus N315). purified NadD enzyme, colorimetric absorbance read-out. inhibition, % at 20 µM. 360,000 tested, 0.78% active. AID 602399, 2012; in the data active = inhibition above about 26%
DAGLB inhibitor = DAGLB lipase inhibitors, primary screen, biochemical, fluorescence, HTS; inhibition, % at 5.17 µM; Diacylglycerol lipase-beta (Homo sapiens), Q8NCG7; HEK293T DAGLB membrane lysate, EnzChek fluorogenic substrate; 340,000 tested, 0.059% active; in the data active = inhibition above about 34%;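 note: 0% = enzyme with vehicle and 100% = wells lacking enzyme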
ARNT Alpha ctr = AlphaScreen signal interference compounds, dose response, artefact control for ARNT-TACC3 interaction inhibitor project, biochemical, luminescence, cherry-pick | His-ARNT PASB-GST AlphaScreen artifact counter-screen | AID 651705, 2012 | 1,200 tested, 50% active | shares compounds with ARNT-TACC3 inh | AC50, µM (doses to about 68 µM), for the others: top-dose activity change, negative = signal decrease;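 active = every separate test run was called active for a drop in luminescence, with AC50 within twice the top valid dose, actives reach about 71 µM in these data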
* = called active by the depositor; nt = not tested or not shown; + = active, no number; [ ] = another dose, or the depositor's remark. This is a sample that favours compounds with a hit; in the whole collection about 2% have one here.

SMILES	Neddyl block	HGIII-sPLA2 inh	ARNT-TACC3 inh	NadD block	DAGLB inhibitor	ARNT Alpha ctr
Cc1cc2[nH]c(=O)c(=O)[nH]c2cc1S(=O)(=O)N1CCN(c2cccc(Cl)c2)CC1	4	9	20	23	6	nt
COc1ccc(C(=O)NNC(=O)Cc2coc3cc(OC)ccc23)cc1	1	6	57*	5	1	-7%
NC(=O)CC(c1ccccc1)c1ccc2c(c1)OCO2 (configuration not stated)	3	1	2	-4	-1	nt
O=C1O[C@H](c2ccccc2)[C@H](c2ccccc2)N2[C@H]1[C@@H](C(=O)N1CCCCCCC1)[C@]1(C(=O)Nc3ccc(C#CC4=CCCCC4)cc31)[C@H]2c1ccc(O)cc1	nt	nt	18	nt	nt	nt
Cc1ccc(S(=O)(=O)N2CCOCC2)cc1C(=O)Nc1nc(-c2cccnc2)cs1	-5	2	4	4	1	nt
c1ccc(-c2nnc(Nc3nc(-c4ccccn4)nnc3-c3ccccc3)s2)cc1	nt	nt	nt	nt	nt	4.1µM*
CC1Cn2c(nnc2-c2ccccc2O)S1 (configuration not stated)	5	-1	nt	2	-1	nt
C/C=C/c1ccc([C@H]2[C@@H](CNC(=O)CC)N(Cc3ccccn3)[C@H]2CO)cc1	nt	nt	47*	nt	nt	-15%[42 µM]
Clc1cccc(CNc2nc(-c3ccccn3)nnc2-c2ccccc2)c1	nt	4	nt	nt	nt	2.2µM*
C/C=C(\C)C(=O)O[C@@H]([C@H](O)c1cc2ccc(=O)oc2cc1OC)C(C)(C)O	nt	5	-4	0	-2	nt
Cc1ccc(NC(=S)N/N=C/c2c(C)[nH]c3ccccc23)cc1	5	-9	4	14	-2	nt
O=C(CSc1nc2ccccc2c(=O)n1-c1ccc(F)cc1)Nc1ccc(N2CCOCC2)cc1	10	3	nt	2	2	nt
O=C1NC(=O)/C(=C/c2ccco2)N1	-24	8	-6	-4	-2	nt
COc1cc(/C=N/Nc2ccccn2)cc(OC)c1O	-15	5	66*	4	4	nt
CC(C)CN1C(=O)[C@@]2(c3ccc([N+](=O)[O-])cc3)CC(=O)N(CC3C4CC5CC(C4)CC3C5)[C@@H]2c2ccc(CO)cc21 (some centres not stated)	nt	nt	6	nt	nt	nt
O=C(N[C@@H]1CC[C@H](CCn2cc(-c3ccccn3)nn2)O[C@H]1CO)c1ccncc1	nt	nt	57*	nt	nt	31µM*
CCCCNC(=O)CCC(=O)N1CCN(C(c2ccccc2)c2ccccc2)CC1	2	-1	49*	-4	1	-8%
C[C@@H]1CN([C@H](C)CO)C(=O)c2cc(Br)cnc2O[C@@H]1CN(C)CC1CC1	nt	nt	-7	nt	nt	nt
O=C(C1=C[C@@H](c2ccc3c(c2)Cc2ccccc2-3)C[C@@H](OCCCCO)O1)N1CCCCC1	nt	nt	-6	nt	nt	nt
O=C(N/N=C/c1c(Cl)nc2ccccn2c1=O)c1cccnc1	6	12	57*	0	0	-10%
C[C@@H]1CN([C@H](C)CO)C(=O)c2cc(NS(=O)(=O)c3ccc(Cl)cc3)ccc2O[C@@H](C)CCCCO[C@H]1CN(C)S(=O)(=O)c1ccc(F)cc1	nt	nt	-1	nt	nt	nt
COC(=O)C1(NC(=O)CNC(=O)OCc2ccccc2)CCCC1	5	9	+	-3	0	-1%
COC(=O)C[C@@H]1CC[C@@H]2[C@H](COc3ccc(NS(=O)(=O)c4cccc(F)c4)cc3C(=O)N2C)O1	nt	nt	2	nt	nt	nt
CN1CCN(c2cc(-c3cc(O)c4ncccc4c3)ccn2)CC1	-9	18	69*	5	2	11µM*
C[C@@H]1CN([C@@H](C)CO)C(=O)c2cc(NC(=O)NC3CCCCC3)ccc2O[C@@H](C)CCCCO[C@H]1CN(C)C(=O)CCC(F)(F)F	nt	nt	-7	nt	nt	nt
SMILES	Neddyl block	HGIII-sPLA2 inh	ARNT-TACC3 inh	NadD block	DAGLB inhibitor	ARNT Alpha ctr
CCn1c(Cc2ccccc2)nnc1SCC(=O)Nc1ccc(N)cc1	3	-4	57*	-1	1	-10%
CO[C@@H]1CN(C)C(=O)c2ccc(NC(C)=O)cc2OC[C@H](C)N(C(=O)C2CCOCC2)C[C@H]1C	nt	nt	-3	nt	nt	nt
COc1ccccc1C(=O)Nc1ccc2c(c1)C(=O)N(C)C[C@H](OC)[C@@H](C)CN[C@@H](C)CO2	nt	nt	2	nt	nt	nt
CC=Cc1ccc2n(c1=O)C[C@@H]1[C@@H](CO)[C@H](C(=O)NCCC)N(C(=O)CC)[C@H]21 (mixture of isomers)	nt	nt	-11	nt	nt	nt
CC(=O)NC(c1cccs1)c1cc([N+](=O)[O-])c2cccnc2c1O (configuration not stated)	-36	16	60*	9	23	6.9µM*
CC(C)Nc1nc(NC(C)C)nc(C(=O)OCCO)n1	-3	1	57*	-1	-2	-13%
COCC(=O)Nc1ccc2c(c1)C(=O)N(C)C[C@@H](OC)[C@@H](C)CN(CCC(F)(F)F)[C@H](C)CO2	nt	nt	-3	nt	nt	nt
CC(C)Cc1csc(NC(=O)c2ccccc2Cl)c1C(=O)O	7	-4	0	6	4	nt
C[C@@H]1CCCCO[C@H](CN(C)Cc2ccc(Cl)c(Cl)c2)[C@@H](C)CN([C@H](C)CO)C(=O)c2cc(NC(=O)NC3CCCCC3)ccc2O1	nt	nt	-2	nt	nt	nt
CC(C)C(=O)Nc1ccc2c(c1)C(=O)N(C)[C@H]1CC[C@H](CC(=O)NCC3CC3)O[C@H]1CO2	nt	nt	0	nt	nt	nt
COc1cccc(/C=N/Nc2ccnc(=O)[nH]2)c1O	-14	0	57*	-1	-1	60µM*
CCN(CC)S(=O)(=O)c1ccc(NN)nc1	0	-8	56*	6	-1	45µM*
COc1ccc(-c2cnc3c(c2)C(=O)N([C@@H](C)CO)C[C@H](C)[C@@H](CN(C)Cc2cccnc2)O3)cc1	nt	nt	108*	nt	nt	-7%[38 µM]
C[C@H](CO)N1C[C@H](C)[C@@H](CN(C)C)Oc2ccc(NS(C)(=O)=O)cc2CC1=O	nt	nt	-4	nt	nt	nt
COc1ccc(C(c2nnnn2C2CCCC2)N2CCc3ccccc3C2)cc1OC (configuration not stated)	-1	-2	58*	7	4	-25%
CCC1=NN2C(=N)/C(=C\c3cccn3-c3ccc(Cl)cc3)C(=O)N=C2S1	-14	4	1	14	0	nt
CCN(C(=O)COc1cccc2cccnc12)C1CCS(=O)(=O)C1 (configuration not stated)	28	10	53*	3	2	-11%
COc1ccc(Cc2nnc(NN)[nH]c2=O)cc1OC	4	2	+	-3	3	27µM*
